# PubChem BioAssay (NCI)
# Values joined by “and” are separate entries in the source; they are usually repeats but may differ in a detail not shown here. Equal entries are not always repeated. Compounds without any hit were thinned out: in the full panel of roughly 83,000, 20% have a hit.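 In brief: 96-well plates, 48 h treatment, single concentration, percent growth endpoint.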 Active and inactive are the calls of the source. The calls were made as follows: active = growth percent below 10; inactive = the rest.
# Experiments:
# Assay in all cases: NCI-60 one-dose screen, 48 h (100 = growth as untreated, 0 = no growth, -100 = all killed)
# SR leukemia = settings: 10 µM unless noted
# RPMI-8226 leukemia = settings: 10 µM
# OVCAR-8 ovarian = settings: 10 µM
# OVCAR-5 ovarian = settings: 10 µM
# OVCAR-4 ovarian = settings: 10 µM
# SK-OV-3 ovarian = settings: 10 µM
# IGROV1 ovarian = settings: 10 µM
# OVCAR-3 ovarian = settings: 10 µM
# HS 578T breast = settings: 10 µM
# NCI/ADR-RES ovarian = settings: 10 µM
# MDA-MB-435 melanoma = settings: 10 µM
# SW-620 colon = settings: 10 µM
# MCF7 breast = tested on: MCF7 breast
# HCT-116 colon = settings: 10 µM
# HCC-2998 colon = settings: 10 µM
# KM12 colon = settings: 10 µM
# T-47D breast = settings: 10 µM
# BT-549 breast = settings: 10 µM
Compound,growth (SR leukemia),growth (RPMI-8226 leukemia),growth (OVCAR-8 ovarian),growth (OVCAR-5 ovarian),growth (OVCAR-4 ovarian),growth (SK-OV-3 ovarian),growth (IGROV1 ovarian),growth (OVCAR-3 ovarian),growth (HS 578T breast),growth (NCI/ADR-RES ovarian),growth (MDA-MB-435 melanoma),growth (SW-620 colon),growth (MCF7 breast; 10 µM),growth (HCT-116 colon),growth (HCC-2998 colon),growth (KM12 colon),growth (T-47D breast),growth (BT-549 breast),growth (MCF7 breast; 50 µM)
CC(=O)OCC(OC(C)=O)C(OC(C)=O)C(OC(C)=O)C(OC(C)=O)C(/C=N/Nc1ccccc1)=N/Nc1ccccc1 (configuration not stated),2.05% (active),60.6% (inactive),63.8% (inactive),96.4% (inactive),82.6% (inactive),85.5% (inactive),60.1% (inactive),71.8% (inactive),73% (inactive),72.4% (inactive),65.6% (inactive),49.7% (inactive),44.1% (inactive),64.1% (inactive),91.2% (inactive),45.3% (inactive),,,
Nc1nc(=S)c2ncn(C3OC(CO)C(O)C3O)c2[nH]1 (configuration not stated),119% (inactive),103% (inactive) and 0.898% (active),100% (inactive) and 13.1% (inactive),101% (inactive) and 45.2% (inactive),103% (inactive) and 29.3% (inactive),118% (inactive),108% (inactive),112% (inactive) and 8.33% (active),163% (inactive) and 50.6% (inactive),106% (inactive) and 29.9% (inactive),109% (inactive) and 17.7% (inactive),107% (inactive) and 35.9% (inactive),123% (inactive) and 9.98% (active),107% (inactive) and 17.3% (inactive),109% (inactive) and 23% (inactive),104% (inactive) and 19.8% (inactive),121% (inactive) and 35.2% (inactive),126% (inactive) and -1.38% (active),
NNc1c2ccccc2nc2ccccc12,21.1% (inactive),34.7% (inactive),57.2% (inactive),102% (inactive),34.4% (inactive),63.5% (inactive),55% (inactive),51.4% (inactive),,57.3% (inactive),49.4% (inactive),43.9% (inactive),,40.1% (inactive),57.1% (inactive),36.7% (inactive),74.6% (inactive),43.8% (inactive),
CC(C)(C)CC(C)(C)c1ccc(OCCO)cc1,85.5% (inactive),124% (inactive),108% (inactive),111% (inactive),124% (inactive),116% (inactive),108% (inactive),116% (inactive),94.6% (inactive),105% (inactive),115% (inactive),109% (inactive),137% (inactive),102% (inactive),110% (inactive),,105% (inactive),,
O=C1C=C(O)c2ccccc2C1=O.[Ag],103% (inactive),104% (inactive),95.4% (inactive),115% (inactive),95.4% (inactive),137% (inactive),105% (inactive),117% (inactive),96.7% (inactive),109% (inactive),111% (inactive),106% (inactive),95.7% (inactive),111% (inactive),88.8% (inactive),96.4% (inactive),79.5% (inactive),115% (inactive),
Clc1cc(Cl)c(Cl)nn1,72% (inactive),75.6% (inactive),94.1% (inactive),115% (inactive),109% (inactive),95.2% (inactive),107% (inactive),114% (inactive),101% (inactive),107% (inactive),105% (inactive),107% (inactive),86.3% (inactive),86.2% (inactive),119% (inactive),105% (inactive),79.3% (inactive),82.8% (inactive),
CCCCCCCCCCCCCCCCCCOCC(COP(=O)([O-])OCC[N+](C)(C)C)OC (configuration not stated),48.1% (inactive),33.1% (inactive),,-61.3% (active),109% (inactive),81.8% (inactive),11.8% (inactive),95.9% (inactive),,107% (inactive),103% (inactive),70.1% (inactive),81.4% (inactive),65.1% (inactive),,,88% (inactive),97.1% (inactive),
COc1ccc(CC(=O)c2ccc(O)cc2O)cc1,,,92.8% (inactive),105% (inactive),99.2% (inactive),163% (inactive),122% (inactive),130% (inactive),108% (inactive),105% (inactive),115% (inactive),111% (inactive),108% (inactive),96.6% (inactive),107% (inactive),,182% (inactive),,
COC1OCC(O)C(O)C1O (configuration not stated),,109% (inactive),104% (inactive),110% (inactive),101% (inactive),111% (inactive),,106% (inactive),98.9% (inactive),110% (inactive),100% (inactive),99.3% (inactive),90.7% (inactive),102% (inactive),107% (inactive),103% (inactive),105% (inactive),105% (inactive),
Cc1nc(N=C(N)N)nc2ccc3ccccc3c12,,34.9% (inactive),-6.19% (active),26.8% (inactive),-3.65% (active),-5.35% (active),7.89% (active),-32.7% (active),3.6% (active),67.6% (inactive),-4.72% (active),9.65% (active),-18.1% (active),5.64% (active),13.3% (inactive),,-10.6% (active),13.7% (inactive),
O=C1C=CC(=CC=C2C=CN(CCCCCCCCCCCO)C=C2)C=C1,,11.9% (inactive),22.7% (inactive),55.4% (inactive),35.4% (inactive),45.4% (inactive),41.2% (inactive),30.2% (inactive),35.6% (inactive),104% (inactive),18.9% (inactive),41.9% (inactive),8.64% (active),23.3% (inactive),57.9% (inactive),24.2% (inactive),,-11% (active),
CCO/C=C1\SC(=S)N(c2cccc(O)c2)C1=O,85% (inactive),94.6% (inactive),99.4% (inactive),97.8% (inactive),93.8% (inactive),91.9% (inactive),99.2% (inactive),102% (inactive),108% (inactive),107% (inactive),102% (inactive),112% (inactive),84.1% (inactive),96.9% (inactive),111% (inactive),97.2% (inactive),87.4% (inactive),93.8% (inactive),
CCCCCCCCCCCC[N+](C)(C)Cc1ccccc1,4.5% (active),-48.3% (active),11.9% (inactive),55.6% (inactive),3.85% (active),34.9% (inactive),-49.2% (active),-0.287% (active),43.2% (inactive),96.8% (inactive),11.7% (inactive),45.2% (inactive),15.1% (inactive),21.5% (inactive),17.8% (inactive),-63.7% (active),14.2% (inactive),-21.1% (active),
CSC1SCC2C(=O)N(C)C(C(C)C)C(=O)OCC(NC(=O)c3cnc4ccccc4n3)C(=O)NC(C)C(=O)N(C)C1C(=O)N(C)C(C(C)C)C(=O)OCC(NC(=O)c1cnc3ccccc3n1)C(=O)NC(C)C(=O)N2C (configuration not stated),-37.7% (active),-30% (active),,2.94% (active),1.22% (active),15.5% (inactive),0.149% (active),5.79% (active),-60.8% (active),7.62% (active),-82.8% (active),1.31% (active),2.56% (active),-29.5% (active),-80.1% (active),,-8.25% (active),-48.3% (active),
COc1cccc2c1C(=O)c1c(O)c3c(c(O)c1C2=O)C[C@@](O)(C(C)=O)C[C@@H]3OC1CC(N)C(O)C(C)O1 (some centres not stated),-25.4% (active),-23.9% (active),,-12.3% (active),-3.17% (active),5.5% (active),-29% (active),-1.56% (active),-69% (active),23.9% (inactive),-87.2% (active),-3.91% (active),-9.83% (active),-37.5% (active),-86% (active),,-16.3% (active),-70.9% (active),-90.1% (active) and -89.5% (active)
CN1CCN(CCCN2c3ccccc3Sc3ccc(C(F)(F)F)cc32)CC1,14.2% (inactive),-7.1% (active),78.2% (inactive),,71.2% (inactive),92.4% (inactive),40.7% (inactive),92% (inactive),60.4% (inactive),70.8% (inactive),27.6% (inactive),34.3% (inactive),13.9% (inactive),36% (inactive),-6.16% (active),,,70.6% (inactive),
